Shown are actives, neighbours in structure and some others; about 1.7% of the full set was active somewhere.
Measles CPE – protection of cells from measles virus | Measles virus-infected cells, CPE protection, absorbance | hit rate 1.5% among 140,000 | protection (pct of control), % at 4 µM | AID 841; in the data active = protection mostly above about 24%, no sharp cut-off; inactive = mostly below about 26%
sEH act – activators of human soluble epoxide hydrolase. activation, % at 2 µM. hit rate 0.04% among 91,000. purified human sEH enzymatic activity, activator screen. P34913; in the data active = activation above about 37%
Target sequence (P34913 whole entry, looked up): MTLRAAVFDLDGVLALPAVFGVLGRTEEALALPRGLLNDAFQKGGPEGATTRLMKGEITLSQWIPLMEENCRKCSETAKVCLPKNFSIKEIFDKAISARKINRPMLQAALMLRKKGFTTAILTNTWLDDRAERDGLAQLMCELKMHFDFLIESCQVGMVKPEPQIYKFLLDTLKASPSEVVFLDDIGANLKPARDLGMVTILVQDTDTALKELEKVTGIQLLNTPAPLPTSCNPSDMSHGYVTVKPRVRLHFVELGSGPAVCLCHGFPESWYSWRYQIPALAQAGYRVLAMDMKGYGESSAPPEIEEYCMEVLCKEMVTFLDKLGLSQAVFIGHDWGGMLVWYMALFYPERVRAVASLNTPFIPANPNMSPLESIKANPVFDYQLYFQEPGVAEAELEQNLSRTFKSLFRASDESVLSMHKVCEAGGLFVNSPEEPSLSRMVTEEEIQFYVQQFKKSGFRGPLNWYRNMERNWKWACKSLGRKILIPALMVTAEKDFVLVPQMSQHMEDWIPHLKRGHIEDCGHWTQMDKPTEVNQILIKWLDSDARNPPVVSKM
sEH inhibitor – blocks human soluble epoxide hydrolase activity. P34913. recombinant human sEH enzymatic activity assay. inhibition, % at 2 µM. hit rate 0.34% among 91,000. AID 707; in the data active = inhibition above about 80%
LYP inh 2 – inhibitors of human LYP (PTPN22) phosphatase; Q9Y2R2; recombinant LYP catalytic domain, DiFMUP fluorescence; inhibition, % at 2 µM; hit rate 0.21% among 96,000; AID 640;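 active = inhibition at 2 µM at or above a set limit, the screen mean plus 3 SD, cut at about 24% in these data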;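 also: 0% = DMSO with enzyme and 100% = enzyme fully blocked by orthovanadate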
PTPN22 act – LYP (human) phosphatase activation | recombinant LYP, DiFMUP fluorescence; 0 = plate median, 100 = signal doubled | hit rate 0.11% among 96,000 | activation, % at 2 µM;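 active = activation at 2 µM above a set limit, the mean plus 5 SD, cut at about 37% in these data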
Starred values were filed as active, the others as inactive; . = not tested or not shown.

SMILES	Measles CPE	sEH act	sEH inhibitor	LYP inh 2	PTPN22 act
Cc1cc(C=C(C#N)C#N)c(C)n1-c1ccccc1	51*	-9	11	8	-3
CCOc1ccc(CNC(=O)c2cc3oc4ccccc4c3n2C)cc1	89*	-40	40	0	1
CCOc1ccc(S(=O)(=O)Nc2cc(C)ccn2)c2ccccc12	47*	8	-10	3	-2
O=c1c2ccccc2nc(/C=C/c2c[nH]c3ccccc23)n1-c1ccc([N+](=O)[O-])cc1	32*	.	.	.	.
CCC(=O)c1ccc(N2CCCC2)c(F)c1	7	39*	-39	6	-6
CNC(=O)C1=C(C)NC(=S)NC1c1cc2c(cc1OC)CCCC2 (stereo unspecified)	5	.	.	.	.
Cc1cccc(CS(=O)(=O)Cc2ccc(C(=O)NCc3ccco3)o2)c1	8	8	-9	0	-3
CCCCNS(=O)(=O)c1ccc(NS(=O)(=O)c2c(C)cc(C)cc2C)cc1	15	-8	5	28*	-29
Cc1ccc2c3c([nH]c2c1C)-c1nonc1CC3	43*	12	-14	-2	0
COc1ccc(C(=O)Nc2ccc(Cl)cc2C(=O)N2CCCC(C)C2)cc1 (stereo unspecified)	6	18	-17	-16	11
O=c1c2ccccc2nc(CSc2ncnc3nc[nH]c23)n1-c1cccc(C(F)(F)F)c1	27*	8	-11	-2	3
Cc1c(NC(=O)CSc2nnc3c4ccccc4n(CCc4ccccc4)c3n2)c(=O)n(-c2ccccc2)n1C	37*	4	-5	6	-2
O=C1C=C(Nc2ccc(Cl)cc2)CC(c2ccccc2)C1 (stereo unspecified)	2	.	.	.	.
COCCN(C(=O)Nc1ccccc1)c1ccccc1C	58*	-6	5	13	-10
CCOC(=O)c1ccccc1NC(=O)CSc1nnc(COc2ccccc2)n1CC	53*	0	-1	8	-10
CC(=O)Nc1cccc(-c2nnc(SCc3ccccc3C#N)n2C)c1	3	-2	5	5	-4
CN(C(=O)c1c(Cl)nc2sccn12)C1CCCCC1	23*	-2	3	-7	6
O=C(NCC1CCCO1)C1CC1(c1ccccc1)c1ccccc1 (stereo unspecified)	25	.	.	.	.
CCOC(=O)c1[nH]c2c(c1-c1ccc(OC)cc1)C(=O)CC(c1ccc(OC)c(OC)c1)C2 (stereo unspecified)	21	.	.	.	.
CN1CC2([N+](=O)[O-])CC=C(Oc3ccccc3)C([N+](=O)[O-])(C1)C2 (stereo unspecified)	30*	11	-9	-4	6
Cc1nn(-c2ccccc2)c(Cl)c1/C=N/NC(=O)OC(C)(C)C	6	.	.	.	.
COc1cc2cc(CN(Cc3cccs3)C(=S)Nc3ccc(C)cc3)c(=O)[nH]c2cc1OC	30*	.	.	.	.
C=CCN(c1cccc(C(F)(F)F)c1)S(=O)(=O)c1cccc(C(=O)OCC(=O)NCCC)c1	3	.	.	.	.
O=C(CSc1nnc(COc2ccccc2F)n1-c1ccccc1)NC1CCS(=O)(=O)C1 (stereo unspecified)	30	.	.	.	.
COc1cccc(N(C(=O)Cn2nnc(-c3ccc(C)o3)n2)C(C(=O)NC(C)(C)C)c2cccs2)c1 (stereo unspecified)	6	5	-5	4	-4
SMILES	Measles CPE	sEH act	sEH inhibitor	LYP inh 2	PTPN22 act
COC(=O)c1sccc1NC(=O)c1ccc(Cl)s1	18	9	-6	-2	2
CC(=O)Nc1ccc(S(=O)(=O)Nc2cccc(N(C)S(C)(=O)=O)c2)cc1	5	8	-10	-13	10
Nc1ccc(C2(c3ccc(N)cc3)C(=O)Nc3ccccc32)cc1	21	-1	0	-8	12
CC1CCCN(c2nc3c(c(=O)[nH]c(=O)n3C)n2CCCc2ccccc2)C1 (stereo unspecified)	42*	.	.	.	.
CCn1c(SC)nc2c(c1=O)SC(C)C2 (stereo unspecified)	46*	.	.	.	.
CN(C)c1ccc(C=C2C(=O)OC(C)(C(C)(C)C)OC2=O)cc1 (stereo unspecified)	19	-2	2	-8	6
CC(=O)Nc1ccc(N(C)S(C)(=O)=O)cc1	39*	4	-5	3	0
Cc1cccc(C)c1OC(=O)CSc1nnc(-c2ccccc2O)o1	2	-3	1	11	-10
N/C(=N\OC(=O)COc1ccc(Br)cc1Cl)c1cccnc1	4	.	.	.	.
Cc1sc(NC(=O)Cc2ccc3c(c2)OCO3)nc1-c1ccc2c(c1)CCN2C(=O)c1cccc(F)c1	53*	.	.	.	.
COc1ccc(CN2CCc3ccccc3C2)c(OC)c1OC	4	2	-8	10	-8
CCOC(=O)Cn1c2ccccc2c2nc3ccccc3nc21	46*	8	-7	-6	4
Cc1ccsc1C(=O)NNC(=O)C1CC=CCC1C(=O)O (stereo unspecified)	9	.	.	.	.
Cc1c(/C=C/C(=O)c2ccccc2)cnn1C	3	3	-3	-6	12
O=C(Cc1ccccc1)Nc1cccc(N2C(=O)C=CC2=O)c1	4	.	.	.	.
CCCCCCNc1nc(-c2ccc(OC)cc2)c(CCC(=O)O)s1	12	.	.	.	.
O=C1Nc2ccccc2C1(c1ccccc1)c1ccccc1	52*	0	3	5	0
CN(C)/C=C/C(=O)c1ccc(F)cc1	5	-1	3	26*	-23
O=C(COC(=O)c1cc(=O)[nH]c(=O)[nH]1)NCc1ccccc1	6	.	.	.	.
O=C(CSc1nc(-c2ccccc2)c(-c2ccccc2)[nH]1)NCCN1C(=O)CSC1=O	23	1	0	3	0
CC(C)(C)c1ccc(/C=N/OCC(=O)NCc2ccc(F)cc2)cc1	16	.	.	.	.
CCc1nc2c(cnn2-c2ccc(Cl)cc2)c(=O)n1-c1ccc(OC)cc1	56*	.	.	4	-6
CCCCN(C(=S)NC(=O)c1cc(OC)c(OC)c(OC)c1)c1c(N)n(Cc2ccccc2)c(=O)[nH]c1=O	13	.	.	.	.
Cc1cccc(S(=O)(=O)c2c(N)n(/N=C/c3ccccc3)c3nc4ccccc4nc23)c1	60*	6	-9	11	-10
OCCNCc1cc(Br)ccc1OCc1ccccc1	32*	.	.	.	.
SMILES	Measles CPE	sEH act	sEH inhibitor	LYP inh 2	PTPN22 act
O=C1NCCN1Cc1ccccc1F	40*	.	.	-2	0
CCOc1ccc(-n2cc(-c3ccccc3)c3c(SC(C)C(=O)OC)ncnc32)cc1 (stereo unspecified)	19*	.	.	.	.
CC1(C)CC(CC(=O)Nc2ccc([N+](=O)[O-])cc2)C(=O)O1 (stereo unspecified)	35*	-14	13	-5	9
COc1cccc(S(=O)(=O)N2CCN(c3ccccc3F)CC2)c1	34*	-7	10	0	2
Clc1ccc(C2=CSC3=NCCN23)cc1Cl	54*	0	0	-11	11
CC(=O)c1ccc(Nc2nc(=O)c3cccnc3s2)cc1	3	-3	1	0	0
N#Cc1c(C(F)(F)F)cc(-c2cccc(Cl)c2)[nH]c1=O	9	.	.	.	.
